Data on 54 compounds can be found in ChEMBL document CHEMBL4513216, “Probing the Open Global Health Chemical Diversity Library for Multistage-Active Starting Points for Next-Generation Antimalarials” (ACS Infect Dis, 2020).

Molecules are shown by their SMILES. Among all 68,000 compounds or so, about 2,700 (4%) showed an effect of 50% or more. The sample holds strong results, similar compounds and a random draw of the others, so the mix is not that of the screen.

The assay relates to Plasmodium berghei. Nature of the assay: Screen against P. berghei liver stage (PbLuc), transformed with Luciferase, at 2uM. It counts as functional, HepG2. Conditions: tested at 2 uM.
In the case of `COCC1CC2(CCN(Cc3cccc(C#N)c3)CC2)CN1C(C)C` (centres undefined), the INHIBITION was -52.61%.
Then `COCCCNS(=O)(=O)c1cc(C)sc1C`, with -11.76%.
With `COc1cc(N2C[C@H]3CCC[C@@H](CN4CCOCC4)[C@H]3C2)ncn1` the figure was 36.75%; with `CC(C)OCC(=O)N1CCCN(Cc2ccc(C#N)cc2)CC1`, 2.08%.
Then `CCCN(CC)C(=O)c1ncn2c1CN(C)S(=O)(=O)c1ccccc1-2`, with 15.9%.
As for `CCc1nc2ccccc2c(=O)n1CC1(O)CCN(S(C)(=O)=O)CC1`, the INHIBITION is -37.18%.
With `C[C@H]1C[C@H]2CN(C(=O)CCOc3ccccc3)CC[C@H]2O1` the figure was -12.84%; with `O=C1N(Cc2ccccn2)C[C@H]2CN(S(=O)(=O)c3ccccc3)CCN12`, 50.72%.
With `CC(C)(C)n1ncc2c1NC(=O)CC2c1cccc(F)c1` (centres undefined) the figure was -10.58%.
Regarding `CCC(C)(C)NC(=O)Cn1nnc(CN(C)C(=O)c2ccccc2)n1`, the INHIBITION is on record as 2.49%.
Then `Cn1cc(N2CC3(CCN(Cc4ccccc4)CC3)OCC2=O)cn1`, with 33.97%.
With `CCS(=O)(=O)c1ccc2oc([C@H]3CCN(Cc4ccccc4)C3)nc2c1` the figure was 55.66%; with `CN(C)C(=O)CO[C@@H]1CC[C@H]2[C@H]1OCCN2c1ncc(F)cn1`, 34.89%.
Then `O=C(NCc1cnc2n1CCN(CC1CC1)CC2)C1CCC1`, with 15.42%; and `CCCc1ccc(OC23CCCN(CC2)C3)c(OC)c1` (centres undefined), with -21.37%; and `CCCC(=O)N1CCN(CCN(C)C)c2nc(C)ccc2C1`, with 19.51%.
As to `CCN(Cc1noc(CC(C)C)n1)C[C@]1(O)CCCN2CCCC[C@@H]21`, the INHIBITION was 6.33%.
Regarding `CC(C)C(CNCc1cccc2c1OCO2)N1CCOCC1` (centres undefined), the INHIBITION is 21.72%.
Regarding `C=c1ccoc1=C1NN=C(CNC2CCCN(c3cccnn3)C2)O1` (centres undefined), the INHIBITION was determined as 7.01%.
With `CN(Cc1cccc(C(N)=O)c1)CC1CCCN1c1cccnn1` (centres undefined) the figure was 15.67%.
As for `c1cnc(-c2noc(C3CN(Cc4ccc5c(c4)CCO5)C3)n2)nc1`, the INHIBITION was -17.26%.
Then `Cc1oc(-c2nc(C#N)c(N(C)C)o2)cc1S(=O)(=O)N1CCCC1`, with -20.66%.
With `Cc1nc(C2CCCN2C(=O)Cc2cccc(F)c2)nc(O)c1C` (centres undefined) the figure was 27.81%; with `O=C1C[C@H]2[C@@H](CCN2C(=O)Cc2ccsc2)N1Cc1cccnc1`, 52.91%.
With `CC(C)C(C)N(C(=O)c1cc2c([nH]c1=O)CCCC2=O)C1CC1` (centres undefined) the figure was 72.49%; with `Fc1ccc(CN2CC[C@H]3O[C@@H](COCC4CCOCC4)CC[C@H]32)cc1`, 32.31%; with `CCN1CCN(c2ccc(CNC(=O)c3cnn(C)c3C)cn2)CC1`, 21.83%.
For `O=C(COc1cccc(Cl)c1)N1CCOCC(O)(CN2CCCC2)C1` (centres undefined), the INHIBITION came to 52.1%.
Then `O=C(c1cn(CC(=O)N2CCCCC2)c2ccccc12)C1CC1`, with -27.61%.
With `CCn1ccnc1CN(C)Cc1nc(Cc2ccccc2F)no1` the figure was 36.34%; with `COC(=O)c1sc2cccc(F)c2c1CNC(=O)C1CCCO1` (centres undefined), 50.3%; with `Cc1nc(COc2ccc(CNCCn3cccn3)cc2)cs1`, 12.01%.
`O=C1CCCN1Cc1nnc2n1CCN(Cc1ccoc1)CC2`: the INHIBITION came to -11.91%.
Then `COCc1ccc(C(=O)NS(=O)(=O)c2ccc3c(c2)CCC(=O)N3)cc1`, with 24.36%; and `CC(C)(C)c1nnc(CN2CCOC(Cn3cccn3)C2)o1` (centres undefined), with 11.18%.
Then `COc1ccc(-c2nc(C3CCNCC3)cc3c2ncn3C)cc1`, with -0.45%; and `COCCOCC(=O)Nc1ccc(F)cc1C`, with 52.74%; and `CCS(=O)(=O)N1CCc2c(CN(C)Cc3ccco3)cncc2C1`, with -21.1%.
Then `O=C(c1ccoc1)N1CCn2cnc(COCC3CC3)c2C1`, with 41.79%.
`Cc1cc(N(C)C)nc(C2(C)CCCN2C(=O)c2cncnc2C)n1` (centres undefined): the INHIBITION was found to be 14.05%.
Regarding `Cn1ncc2c1C(COCC1CC1)CN(S(=O)(=O)C1CC1)C2` (centres undefined), the INHIBITION turned out to be 3.63%.
With `Cc1ccc(N2CCC3(CN(Cc4cccs4)CCC3(F)F)C2)nn1` (centres undefined) the figure was -17.41%; with `CN1CCN(C(=O)c2cnn(-c3ccccc3Cl)c2)CC1`, -1.02%.
As for `Cc1cc(C(=O)NCC(C)C)c2c(C3CCCN3)noc2n1` (centres undefined), the INHIBITION is reported as -14.61%.
With `CCn1cc(NC(=O)C2CCN(Cc3noc(C4CC4)n3)CC2)cn1` the figure was 66.2%.
Then `Cc1cc(C)n(C2CCCN(C(=O)c3ccn(C)c(=O)c3)C2)n1` (centres undefined), with -42.24%.
Then `CC(C)N1CCC(CC(=O)NCCc2cc(O)ncn2)CC1`, with 60.59%; and `CCN(C(=O)Nc1cccnc1OC)C1CC1`, with -14.3%; and `COCC1CCCN(C(=O)c2ccccc2NCc2cccnc2)C1` (centres undefined), with 22.39%.
Regarding `CNc1nc(CNC(=O)Nc2cccc(F)c2)cs1`, the INHIBITION is -88.54%.
With `CC(C)N(C)S(=O)(=O)c1ccc2c(c1)CCN(C(=O)c1cscn1)C2` the figure was -68.29%.
Then `Cc1nc(CC(=O)N2CCCC(n3ccnc3C(C)C)C2)cs1` (centres undefined), with 66.2%; and `COc1ccc2c(c1)CCCC2CC(=O)NCC(C)(C)C(=O)O` (centres undefined), with 53.98%.
With `CO[C@H]1CN(C(=O)c2ccc3oc(C)cc3c2)CC[C@@]12CCCO2` the figure was 27.16%.
